Test results taken from the supplement of paper PMC11732987, “Enantioselective OTUD7B fragment discovery through chemoproteomics screening and high-throughput optimisation” (Communications Chemistry, 2025).

Key:
Assay in all cases: log2 ratio of Biotin-Ahx-Ub-VS probe labelling (fragment/DMSO); higher = less target engagement (more negative = stronger competition), active = hit call of the paper (q ≤ 0.05, log2 ratio ≤ -1)
Details in all cases: compound concentration: 200 uM; treatment time: 3 h
USP19 = molecular target: T1, USP19 (UniProt O94966)
T1 sequence (whole entry): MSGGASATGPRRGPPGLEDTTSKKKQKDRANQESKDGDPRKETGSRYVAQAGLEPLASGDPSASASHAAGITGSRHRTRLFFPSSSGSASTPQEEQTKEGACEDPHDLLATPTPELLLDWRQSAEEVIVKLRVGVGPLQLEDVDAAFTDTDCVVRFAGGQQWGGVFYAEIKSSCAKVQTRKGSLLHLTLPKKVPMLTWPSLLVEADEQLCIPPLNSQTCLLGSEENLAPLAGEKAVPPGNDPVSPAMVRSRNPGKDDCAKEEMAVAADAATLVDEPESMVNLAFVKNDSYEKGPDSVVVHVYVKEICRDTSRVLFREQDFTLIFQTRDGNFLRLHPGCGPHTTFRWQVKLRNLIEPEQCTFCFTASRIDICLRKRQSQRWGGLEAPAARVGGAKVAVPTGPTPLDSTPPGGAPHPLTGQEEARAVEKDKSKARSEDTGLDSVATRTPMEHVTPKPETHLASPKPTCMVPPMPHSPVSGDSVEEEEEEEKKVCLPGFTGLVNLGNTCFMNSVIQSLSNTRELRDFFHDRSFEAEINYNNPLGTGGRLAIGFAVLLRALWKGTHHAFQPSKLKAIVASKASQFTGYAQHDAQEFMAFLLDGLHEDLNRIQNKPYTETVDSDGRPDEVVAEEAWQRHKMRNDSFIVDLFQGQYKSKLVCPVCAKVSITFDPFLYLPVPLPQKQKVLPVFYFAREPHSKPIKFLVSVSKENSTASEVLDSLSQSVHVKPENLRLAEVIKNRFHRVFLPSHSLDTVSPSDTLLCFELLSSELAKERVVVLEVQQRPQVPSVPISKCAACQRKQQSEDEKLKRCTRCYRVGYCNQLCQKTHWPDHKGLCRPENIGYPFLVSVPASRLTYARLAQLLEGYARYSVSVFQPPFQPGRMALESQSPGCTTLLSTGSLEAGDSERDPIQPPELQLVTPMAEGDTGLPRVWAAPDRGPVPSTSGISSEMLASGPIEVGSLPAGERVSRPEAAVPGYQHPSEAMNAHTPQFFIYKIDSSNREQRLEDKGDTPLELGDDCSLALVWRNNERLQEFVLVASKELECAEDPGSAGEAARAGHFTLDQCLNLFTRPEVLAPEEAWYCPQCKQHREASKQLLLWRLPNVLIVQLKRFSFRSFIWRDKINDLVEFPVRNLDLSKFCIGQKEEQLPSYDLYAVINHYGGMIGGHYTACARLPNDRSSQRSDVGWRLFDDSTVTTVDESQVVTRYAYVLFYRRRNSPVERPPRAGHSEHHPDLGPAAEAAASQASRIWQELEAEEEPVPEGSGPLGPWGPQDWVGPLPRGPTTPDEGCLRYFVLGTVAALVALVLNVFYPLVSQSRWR
Method in brief: (§1)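 Global-median-normalised Spectronaut label-free quantities were compared by unpaired t-test, and values are average log2 ratios of fragment over vehicle. Only proteins with ≥2 unique peptides were used. HEK293T lysate (495 µg per sample) was treated in triplicate with fragment at 200 µM or vehicle for 3 h and then with Biotin-Ahx-Ub-VS at 0.5 µM final for 1 h. Labelled DUBs were then NeutrAvidin-enriched, digested with LysC and trypsin, and run by diaPASEF LC-MS/MS.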

USP24 = USP24 (UniProt Q9UPU5)
Method in brief: as §1

USP25 = molecular target: T2, USP25 (UniProt Q9UHP3)
T2 sequence (whole entry): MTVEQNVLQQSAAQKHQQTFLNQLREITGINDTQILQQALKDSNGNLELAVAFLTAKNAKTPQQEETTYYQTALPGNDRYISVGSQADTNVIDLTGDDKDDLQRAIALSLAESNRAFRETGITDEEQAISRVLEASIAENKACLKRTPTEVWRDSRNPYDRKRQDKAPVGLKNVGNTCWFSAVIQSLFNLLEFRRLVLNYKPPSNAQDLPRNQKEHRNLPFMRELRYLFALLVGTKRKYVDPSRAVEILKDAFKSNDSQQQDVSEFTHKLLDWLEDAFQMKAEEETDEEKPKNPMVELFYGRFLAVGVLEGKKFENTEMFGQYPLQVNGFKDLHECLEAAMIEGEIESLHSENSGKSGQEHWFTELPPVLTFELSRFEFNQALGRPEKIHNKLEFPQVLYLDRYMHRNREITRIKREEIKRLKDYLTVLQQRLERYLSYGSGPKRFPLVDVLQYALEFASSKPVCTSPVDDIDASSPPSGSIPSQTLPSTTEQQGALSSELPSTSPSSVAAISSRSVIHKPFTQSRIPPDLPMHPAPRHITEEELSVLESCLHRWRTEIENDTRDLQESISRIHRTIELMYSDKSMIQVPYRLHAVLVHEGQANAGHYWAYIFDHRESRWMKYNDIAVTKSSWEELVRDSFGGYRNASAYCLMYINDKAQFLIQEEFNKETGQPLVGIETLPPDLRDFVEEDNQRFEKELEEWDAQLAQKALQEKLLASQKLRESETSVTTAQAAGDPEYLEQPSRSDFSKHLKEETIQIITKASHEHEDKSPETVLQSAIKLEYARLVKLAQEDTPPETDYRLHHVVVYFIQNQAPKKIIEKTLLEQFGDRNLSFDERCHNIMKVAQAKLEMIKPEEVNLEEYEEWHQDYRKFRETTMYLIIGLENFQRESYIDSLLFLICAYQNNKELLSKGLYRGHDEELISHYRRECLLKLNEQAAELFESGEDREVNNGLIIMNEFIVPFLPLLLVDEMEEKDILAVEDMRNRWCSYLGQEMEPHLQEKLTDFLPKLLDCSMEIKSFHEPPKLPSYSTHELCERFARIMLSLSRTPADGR
Method in brief: as §1

USP28 = molecular target: T3, USP28 (UniProt Q96RU2)
T3 sequence (whole entry): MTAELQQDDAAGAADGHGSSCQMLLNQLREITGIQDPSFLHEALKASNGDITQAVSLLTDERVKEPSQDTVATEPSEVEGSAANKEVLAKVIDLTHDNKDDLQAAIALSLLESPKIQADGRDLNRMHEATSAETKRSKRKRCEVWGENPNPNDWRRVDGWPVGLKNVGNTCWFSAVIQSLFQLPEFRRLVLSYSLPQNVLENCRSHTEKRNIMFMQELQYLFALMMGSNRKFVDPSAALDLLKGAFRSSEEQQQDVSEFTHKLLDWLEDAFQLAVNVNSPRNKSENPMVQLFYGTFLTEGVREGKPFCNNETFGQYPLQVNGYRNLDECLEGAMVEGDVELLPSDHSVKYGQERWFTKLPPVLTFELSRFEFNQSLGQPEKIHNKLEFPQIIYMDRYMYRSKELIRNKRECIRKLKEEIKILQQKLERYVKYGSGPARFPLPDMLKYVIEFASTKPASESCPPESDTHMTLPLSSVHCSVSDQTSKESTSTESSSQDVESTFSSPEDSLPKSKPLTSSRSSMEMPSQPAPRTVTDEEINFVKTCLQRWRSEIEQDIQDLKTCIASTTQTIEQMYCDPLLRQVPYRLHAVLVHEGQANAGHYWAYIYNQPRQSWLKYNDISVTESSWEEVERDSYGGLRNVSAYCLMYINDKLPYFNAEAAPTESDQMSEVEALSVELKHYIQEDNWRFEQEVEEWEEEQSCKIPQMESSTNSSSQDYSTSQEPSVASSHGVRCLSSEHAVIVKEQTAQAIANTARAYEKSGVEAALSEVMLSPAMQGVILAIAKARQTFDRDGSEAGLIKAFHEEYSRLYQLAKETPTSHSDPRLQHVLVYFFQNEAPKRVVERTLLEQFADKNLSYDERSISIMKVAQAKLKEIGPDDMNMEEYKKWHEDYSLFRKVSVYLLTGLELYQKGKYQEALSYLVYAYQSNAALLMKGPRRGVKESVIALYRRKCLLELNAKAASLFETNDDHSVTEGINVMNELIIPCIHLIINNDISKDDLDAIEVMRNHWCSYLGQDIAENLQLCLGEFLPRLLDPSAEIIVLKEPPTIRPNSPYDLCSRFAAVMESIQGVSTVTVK
Method in brief: as §1

Measured: log2 ratio of Biotin-Ahx-Ub-VS probe labelling

USP24, sequence (Q9UPU5 whole entry): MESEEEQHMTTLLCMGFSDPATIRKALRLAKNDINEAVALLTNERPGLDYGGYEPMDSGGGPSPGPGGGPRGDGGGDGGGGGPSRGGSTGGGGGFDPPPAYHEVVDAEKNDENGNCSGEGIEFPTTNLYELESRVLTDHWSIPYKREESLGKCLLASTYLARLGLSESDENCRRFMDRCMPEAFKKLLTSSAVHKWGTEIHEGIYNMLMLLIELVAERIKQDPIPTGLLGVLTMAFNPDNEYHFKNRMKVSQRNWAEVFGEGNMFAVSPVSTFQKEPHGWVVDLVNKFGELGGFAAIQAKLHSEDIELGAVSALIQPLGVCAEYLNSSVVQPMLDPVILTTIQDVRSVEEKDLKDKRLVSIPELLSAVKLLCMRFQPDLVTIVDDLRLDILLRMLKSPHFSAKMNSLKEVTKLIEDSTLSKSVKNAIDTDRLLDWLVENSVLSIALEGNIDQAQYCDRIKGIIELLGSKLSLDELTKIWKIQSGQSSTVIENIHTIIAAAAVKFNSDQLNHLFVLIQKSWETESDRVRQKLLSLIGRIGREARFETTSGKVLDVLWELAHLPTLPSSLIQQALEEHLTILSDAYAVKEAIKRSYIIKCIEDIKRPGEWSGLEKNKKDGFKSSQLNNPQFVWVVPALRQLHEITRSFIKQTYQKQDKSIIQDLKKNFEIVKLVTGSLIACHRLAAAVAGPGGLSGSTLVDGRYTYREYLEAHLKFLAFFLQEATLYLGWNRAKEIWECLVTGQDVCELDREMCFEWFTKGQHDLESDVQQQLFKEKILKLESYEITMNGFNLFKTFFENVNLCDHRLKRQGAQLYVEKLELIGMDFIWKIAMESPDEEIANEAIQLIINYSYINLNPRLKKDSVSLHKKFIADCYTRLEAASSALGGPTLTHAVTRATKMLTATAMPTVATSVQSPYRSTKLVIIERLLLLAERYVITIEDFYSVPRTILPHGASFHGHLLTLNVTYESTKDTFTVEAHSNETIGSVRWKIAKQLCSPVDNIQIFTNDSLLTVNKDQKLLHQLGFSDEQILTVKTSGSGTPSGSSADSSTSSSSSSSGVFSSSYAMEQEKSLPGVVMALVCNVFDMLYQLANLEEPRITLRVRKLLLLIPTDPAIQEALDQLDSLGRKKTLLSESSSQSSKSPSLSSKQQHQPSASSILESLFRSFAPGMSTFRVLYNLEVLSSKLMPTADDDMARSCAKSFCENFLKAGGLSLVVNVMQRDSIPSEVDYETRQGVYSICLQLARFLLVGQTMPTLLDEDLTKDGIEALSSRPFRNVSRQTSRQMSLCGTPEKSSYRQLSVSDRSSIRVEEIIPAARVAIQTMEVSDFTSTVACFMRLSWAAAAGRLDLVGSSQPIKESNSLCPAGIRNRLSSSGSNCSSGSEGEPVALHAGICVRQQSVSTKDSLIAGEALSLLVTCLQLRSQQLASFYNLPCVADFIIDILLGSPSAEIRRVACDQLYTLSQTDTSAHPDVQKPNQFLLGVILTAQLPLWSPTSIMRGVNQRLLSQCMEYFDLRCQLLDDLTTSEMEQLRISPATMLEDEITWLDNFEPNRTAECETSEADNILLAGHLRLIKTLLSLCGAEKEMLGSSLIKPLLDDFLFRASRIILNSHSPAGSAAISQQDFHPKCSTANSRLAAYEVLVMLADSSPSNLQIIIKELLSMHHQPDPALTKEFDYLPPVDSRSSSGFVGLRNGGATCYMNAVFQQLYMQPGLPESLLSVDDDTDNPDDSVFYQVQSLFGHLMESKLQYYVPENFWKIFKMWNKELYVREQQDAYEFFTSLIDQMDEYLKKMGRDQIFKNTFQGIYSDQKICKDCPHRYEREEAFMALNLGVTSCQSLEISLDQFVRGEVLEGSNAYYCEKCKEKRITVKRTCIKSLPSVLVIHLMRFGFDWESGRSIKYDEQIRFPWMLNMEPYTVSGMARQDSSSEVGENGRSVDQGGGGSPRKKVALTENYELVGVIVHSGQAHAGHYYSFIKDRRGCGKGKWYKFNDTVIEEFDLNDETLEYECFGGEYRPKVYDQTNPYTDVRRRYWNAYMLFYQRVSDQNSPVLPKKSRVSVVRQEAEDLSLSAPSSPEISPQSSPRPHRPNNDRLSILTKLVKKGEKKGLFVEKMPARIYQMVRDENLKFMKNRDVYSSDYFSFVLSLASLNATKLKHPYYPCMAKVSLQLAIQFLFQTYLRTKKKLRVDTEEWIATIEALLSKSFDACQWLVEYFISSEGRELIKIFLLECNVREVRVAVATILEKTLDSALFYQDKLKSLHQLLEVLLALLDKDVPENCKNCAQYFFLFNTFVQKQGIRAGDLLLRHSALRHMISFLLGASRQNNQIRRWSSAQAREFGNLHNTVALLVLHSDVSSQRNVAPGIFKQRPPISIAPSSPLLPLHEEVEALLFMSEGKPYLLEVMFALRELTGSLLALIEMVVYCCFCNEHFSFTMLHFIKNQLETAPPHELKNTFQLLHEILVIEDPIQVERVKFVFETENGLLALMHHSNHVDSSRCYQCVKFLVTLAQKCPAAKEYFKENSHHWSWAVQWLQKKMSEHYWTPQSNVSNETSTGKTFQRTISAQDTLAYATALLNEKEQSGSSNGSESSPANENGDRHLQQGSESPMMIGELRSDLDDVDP

O=C(CCl)N1CCc2ccccc2C(O)C1 (centres undefined)
inactive: USP19 -0.315 | USP24 -0.483 | USP25 -0.343 | USP28 -0.698
